Measured values published in PubChem BioAssay (NCATS).
Inconclusive results are not listed. Unmarked numbers belong to inactive results. The call rests on the fitted dose curve; in most records, active means well fitted curve in the direction sought with a large enough effect; inconclusive means small, poorly fitted or top-dose-only effect, or another doubt; inactive means no such curve, though single readings can be large; an effect the other way counts as inactive or inconclusive.

Assay: Cell Viability - NIH 3T3 (AID 541);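 further: plate controls were DMSO alone for no effect and tamoxifen positive control for full effect; nearly all actives have a fitted effect of over 25% in size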
Details: NIH 3T3 cell viability, qHTS; activity change, negative = cytotoxicity: at 92.2 µM (top of the series)
Method in brief: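 Mouse NIH 3T3 fibroblasts, 1000 cells/well, rested 5 hr at 37 °C, then exposed to compound for 40 hr at 37 °C in complete medium. Viability read as intracellular ATP by CellTiter-Glo luminescence; AC50 from Hill-equation fits of concentration-response data.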
For Oc1c(Cl)ccc(Cl)c1Cl, the “activity change, negative = cytotoxicity” value was -17.4%.
In the case of CCCCCO, the “activity change, negative = cytotoxicity” value was 9.68%.
In the case of CCCCCCC(=O)O, the “activity change, negative = cytotoxicity” value was -26.6%.
For CCCCCCCCC/C=C/CC1CC(=O)OC1=O (stereo not drawn), the “activity change, negative = cytotoxicity” value was -4.35%.
For c1ccc(Nc2ccccc2)cc1, the “activity change, negative = cytotoxicity” value was -6.75%.
With O=[N+]([O-])c1ccc(Cl)cc1Cl the “activity change, negative = cytotoxicity” value was -9.93%.
In the case of CCc1ccccc1, the “activity change, negative = cytotoxicity” value was -13%.
In the case of FC(F)(F)c1cccc(Cl)c1, the “activity change, negative = cytotoxicity” value was -10.7%.
For FB(F)F, the “activity change, negative = cytotoxicity” value was -5.67%.
With C=C(C)C(=O)OC the “activity change, negative = cytotoxicity” value was -0.524%.
With O=C(O)CN(CC(=O)O)CC(=O)O the “activity change, negative = cytotoxicity” value was -10.4%.
In the case of CC=O, the “activity change, negative = cytotoxicity” value was -0.025%.
In the case of Cc1ccc(Cl)cc1, the “activity change, negative = cytotoxicity” value was 1.74%.
With C=Cc1ccc(C=C)cc1 the “activity change, negative = cytotoxicity” value was -14%.
For CC(O)CC(C)O (stereo not drawn), the “activity change, negative = cytotoxicity” value was -22.5%.
With O=C(Cl)c1c(Cl)cccc1Cl the “activity change, negative = cytotoxicity” value was -9.54%.
For O=C(O)c1cccc([N+](=O)[O-])c1, the “activity change, negative = cytotoxicity” value was -8.34%.
In the case of Clc1cc(Cl)cc(Cl)c1, the “activity change, negative = cytotoxicity” value was 8.23%.
For NC(N)=S, the “activity change, negative = cytotoxicity” value was 3.67%.
In the case of CC(C)(O)CCC(C)(C)O, the “activity change, negative = cytotoxicity” value was 1.93%.
In the case of OC(CCl)CCl, the “activity change, negative = cytotoxicity” value was -4.93%.
In the case of CCC(O)C(C)(C)C (stereo not drawn), the “activity change, negative = cytotoxicity” value was -4.81%.
With CNC(=O)c1ccccc1 the “activity change, negative = cytotoxicity” value was -22.8%.
With CCNc1ccccc1 the “activity change, negative = cytotoxicity” value was 5.61%.
In the case of c1ccsc1, the “activity change, negative = cytotoxicity” value was -12.2%.
With O=C(Cl)c1ccccc1[N+](=O)[O-] the “activity change, negative = cytotoxicity” value was -2.43%.
In the case of Cc1ccc2cccnc2c1, the “activity change, negative = cytotoxicity” value was -10.4%.
For C/C(C=O)=C/c1ccccc1, the “activity change, negative = cytotoxicity” value was -6.11%.
For CCCCCCCCCCCCC1CO1 (stereo not drawn), the “activity change, negative = cytotoxicity” value was -2.99%.
In the case of CC(=O)OC(C)=O, the “activity change, negative = cytotoxicity” value was -17.5%.
For CC(C)c1ccccc1, the “activity change, negative = cytotoxicity” value was 0.891%.
In the case of COC(=O)c1ccccc1, the “activity change, negative = cytotoxicity” value was -3.8%.
For C/C=C1\CC2C=CC1C2 (stereo not drawn), the “activity change, negative = cytotoxicity” value was -6.8%.
In the case of C=C(C)C(=O)OCC(C)O (stereo not drawn), the “activity change, negative = cytotoxicity” value was 5.28%.
With NC(=O)c1ccccc1[N+](=O)[O-] the “activity change, negative = cytotoxicity” value was 3.76%.
For CC(CCl)OC(C)CCl (stereo not drawn), the “activity change, negative = cytotoxicity” value was -15.8%.
In the case of Cc1cccc([N+](=O)[O-])c1C(=O)O, the “activity change, negative = cytotoxicity” value was -0.496%.
With c1ccc(Oc2ccccc2)cc1 the “activity change, negative = cytotoxicity” value was 0.241%.
With CN(C)CCCCl the “activity change, negative = cytotoxicity” value was -4.06%.

Assay: Cell Viability - HUV-EC-C (AID 542); further: on the % scale 0 is the no-effect control and ±100 the full control effect; nearly all actives have a fitted effect of over 35% in size
Details: HUV-EC-C endothelial cell viability, qHTS; series mostly up to 92.2 µM; activity change, negative = cytotoxicity: at the top concentration
Method in brief: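 HUV-EC-C human vascular endothelial cells, 1000/well, exposed to compound for 40 hr at 37 °C in complete medium. Intracellular ATP was read by CellTiter-Glo luminescence. AC50 came from Hill-equation fits of concentration-response data.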
For Oc1c(Cl)ccc(Cl)c1Cl, the “activity change, negative = cytotoxicity” value was 10.4%.
In the case of CCCCCO, the “activity change, negative = cytotoxicity” value was 11.9%.
With CCCCCCC(=O)O the “activity change, negative = cytotoxicity” value was 2.98%.
In the case of CCCCCCCCC/C=C/CC1CC(=O)OC1=O (stereo not drawn), the “activity change, negative = cytotoxicity” value was 13.6%.
For c1ccc(Nc2ccccc2)cc1, the “activity change, negative = cytotoxicity” value was -9.03%.
With O=[N+]([O-])c1ccc(Cl)cc1Cl the “activity change, negative = cytotoxicity” value was 4.8%.
In the case of CCc1ccccc1, the “activity change, negative = cytotoxicity” value was 0.2%.
In the case of FC(F)(F)c1cccc(Cl)c1, the “activity change, negative = cytotoxicity” value was -9.01%.
With FB(F)F the “activity change, negative = cytotoxicity” value was 7.12%.
For C=C(C)C(=O)OC, the “activity change, negative = cytotoxicity” value was 8.98%.
With O=C(O)CN(CC(=O)O)CC(=O)O the “activity change, negative = cytotoxicity” value was -2.66%.
In the case of CC=O, the “activity change, negative = cytotoxicity” value was 7.36%.
With Cc1ccc(Cl)cc1 the “activity change, negative = cytotoxicity” value was 9.72%.
For C=Cc1ccc(C=C)cc1, the “activity change, negative = cytotoxicity” value was 6.77%.
With CC(O)CC(C)O (stereo not drawn) the “activity change, negative = cytotoxicity” value was -7.03%.
For O=C(Cl)c1c(Cl)cccc1Cl, the “activity change, negative = cytotoxicity” value was -3.39%.
In the case of O=C(O)c1cccc([N+](=O)[O-])c1, the “activity change, negative = cytotoxicity” value was -0.275%.
For Clc1cc(Cl)cc(Cl)c1, the “activity change, negative = cytotoxicity” value was 6.36%.
For NC(N)=S, the “activity change, negative = cytotoxicity” value was 6.68%.
In the case of CC(C)(O)CCC(C)(C)O, the “activity change, negative = cytotoxicity” value was 12.9%.
With OC(CCl)CCl the “activity change, negative = cytotoxicity” value was -0.74%.
With CCC(O)C(C)(C)C (stereo not drawn) the “activity change, negative = cytotoxicity” value was 13.3%.
In the case of CNC(=O)c1ccccc1, the “activity change, negative = cytotoxicity” value was -6.88%.
With CCNc1ccccc1 the “activity change, negative = cytotoxicity” value was 7.26%.
For c1ccsc1, the “activity change, negative = cytotoxicity” value was 9.95%.
In the case of O=C(Cl)c1ccccc1[N+](=O)[O-], the “activity change, negative = cytotoxicity” value was -0.0117%.
In the case of Cc1ccc2cccnc2c1, the “activity change, negative = cytotoxicity” value was -11.3%.
In the case of C/C(C=O)=C/c1ccccc1, the “activity change, negative = cytotoxicity” value was 7.18%.
In the case of CCCCCCCCCCCCC1CO1 (stereo not drawn), the “activity change, negative = cytotoxicity” value was 13.9%.
For CC(=O)OC(C)=O, the “activity change, negative = cytotoxicity” value was 2.79%.
For CC(C)c1ccccc1, the “activity change, negative = cytotoxicity” value was -6.62%.
For COC(=O)c1ccccc1, the “activity change, negative = cytotoxicity” value was -4.94%.
For C/C=C1\CC2C=CC1C2 (stereo not drawn), the “activity change, negative = cytotoxicity” value was -2%.
In the case of C=C(C)C(=O)OCC(C)O (stereo not drawn), the “activity change, negative = cytotoxicity” value was 6.08%.
For NC(=O)c1ccccc1[N+](=O)[O-], the “activity change, negative = cytotoxicity” value was 0.425%.
With CC(CCl)OC(C)CCl (stereo not drawn) the “activity change, negative = cytotoxicity” value was -2.98%.
In the case of Cc1cccc([N+](=O)[O-])c1C(=O)O, the “activity change, negative = cytotoxicity” value was 5.62%.
For c1ccc(Oc2ccccc2)cc1, the “activity change, negative = cytotoxicity” value was 2.06%.
With CN(C)CCCCl the “activity change, negative = cytotoxicity” value was -7.26%.
